These results are taken from PubChem BioAssay.

In the test the target is Fibroblast growth factor 2 (Homo sapiens) (UniProt P09038). Put plainly: basic fibroblast growth factor binding to printed compounds – biochemical, small-molecule microarray, 635/667 nm fluorescence, primary screen (AID 1133). The settings on record: FGF2, fluorescence 635/667, higher = more signal.
Chain of Fibroblast growth factor 2 (Homo sapiens) (P09038 whole entry, looked up): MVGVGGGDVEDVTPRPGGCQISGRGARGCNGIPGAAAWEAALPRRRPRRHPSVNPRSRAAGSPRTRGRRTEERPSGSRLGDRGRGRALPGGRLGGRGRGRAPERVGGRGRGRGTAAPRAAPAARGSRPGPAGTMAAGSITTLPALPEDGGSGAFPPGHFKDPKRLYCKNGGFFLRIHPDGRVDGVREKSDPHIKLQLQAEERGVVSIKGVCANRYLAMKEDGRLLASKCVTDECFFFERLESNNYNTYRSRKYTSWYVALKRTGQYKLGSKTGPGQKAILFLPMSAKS
The molecule `CCCC=C(CCC)[C@@H](NS(=O)(=O)c1ccc(-c2ccccc2)cc1)c1ccc(C(=O)OC)cc1` showed a composite z-score of -0.624.
The result for `COc1ccc([Si](C)(C)[C@@H]2[C@@H](CC(=O)N(CCO)Cc3ccccc3)O[C@]3(C(=O)N(Cc4cccc(N5CCC5=O)c4)c4ccccc43)[C@H]2C)cc1` reads 1.4; that for `CCC1=C2CN(Cc3ccccc3Br)[C@@H]([C@@H](O)Cc3ccccc3)C2C=CCC1` (stereo partly specified), 0.209.
The result for `CO[C@H]1COC(=O)[C@H](C)COC(=O)[C@H](Cc2ccccc2)NC(=O)CC=C[C@H]1C` reads 0.807; that for `Cc1ccc(S[C@]2(C(=O)NC3CC3)CC(=O)N(Cc3cc(C(F)(F)F)cc(C(F)(F)F)c3)[C@@H]2c2ccc(CO)cc2)cc1`, 0.411.
The result for `CCCC[C@@H]1C[C@H]1[C@@H](NC(=O)c1cccs1)c1ccc(Cl)cc1` reads -1.6.
As for `COC(=O)C(CC#Cc1ccc2c(c1)[C@]1(C(=O)N2)[C@H](C(=O)N2CCCCCCC2)[C@H]2C(=O)O[C@H](c3ccccc3)[C@H](c3ccccc3)N2[C@@H]1c1ccc(O)cc1)C(=O)OC`, the composite z-score was -1.1.
Next, `CC(C)N1CC=CC23O[C@@H]4/C=C\CCCOC(=O)C4[C@H]2C(=O)N(CCO)[C@@H]3C1=O` (stereo partly specified): -0.635.
The result for `O=C1O[C@H](c2ccccc2)[C@H](c2ccccc2)N2[C@H]1[C@@H](C(=O)NC[C@H](O)c1ccccc1)[C@]1(C(=O)Nc3ccc(C#CC4=CCCCC4)cc31)[C@H]2c1ccc(OCCO)cc1` reads 0.527; that for `Cc1ccc(S[C@]2(C(=O)NC(C)C)CC(=O)N(C3Cc4ccccc4C3)[C@@H]2c2ccc(CO)cc2)cc1`, -0.438; that for `Cc1ccc(S[C@]2(C(=O)NCCCN(C)C)CC(=O)N(Cc3ccccc3)[C@@H]2c2ccc(CO)cc2I)cc1`, -1.33.
Turning to `COc1ccc([C@H]2C[C@H]3C(Br)=C[C@]2(OC)C(=O)[C@]32CO2)cc1`, the composite z-score is 1.2.
Next, `COC(=O)[C@H]1[C@@H]2COc3ccccc3[C@H]2N[C@H]1C(=O)OC`: 0.446; `C=CC[C@]1(C(N)=O)N=C(c2ccc(OCCCO)cc2)O[C@H]1c1ccccc1CN=[N+]=[N-]`: -0.373; `CC(C)[Si](OCC[C@H]1O[C@]2(C(=O)N(Cc3ccccc3)c3ccccc32)[C@@H](C)[C@@H]1[Si](C)(C)O)(C(C)C)C(C)C`: -0.206.
Next, `CC(C)[Si](OCCCNS(=O)(=O)c1ccc(Br)cc1)(C(C)C)C(C)C`: 0.828; `C=CCOC(=O)[C@@H]1[C@H]2C(=O)O[C@H](c3ccccc3)[C@H](c3ccccc3)N2[C@H](c2ccc(OCCOC(=O)[C@H]3C[C@H]4C(=O)N[C@@H](CCCCNC(C)=O)C(=O)N4[C@H]3c3ccc(O)cc3)cc2)[C@@]12C(=O)Nc1ccc(I)cc12`: 1.7; `C[C@]1(C(=O)NCCN2CCOCC2)c2ccccc2C(=O)N(Cc2ccccc2)[C@H]1c1ccc(CO)cc1`: -0.256.
Consider `C=CCN(C(=O)C1N(c2ccc(CCO)cc2)C(=O)C2C(C(=O)O)C3C=CC21O3)C(C)(C)C` (stereo unspecified), for which the composite z-score was -2.13.
Next, `CCOC(=O)C[C@H]1[C@H](OC(=O)Cc2ccc3c(c2)OCO3)[C@@H](NC(=O)c2ccc3ccccc3c2)c2cc(OCCCO)ccc2N1C(=O)Cc1ccc(OC)cc1`: 0.441; `COc1ccc([Si](C)(C)[C@H]2[C@H](CCO)O[C@@]3(C(=O)N(Cc4ccc(N5CCCCC5=O)cc4)c4ccccc43)[C@@H]2C)cc1`: 0.753.
In turn, `COc1cc(CO)cc(I)c1O[C@H]1C=C(C(=O)NCCO)C[C@@H](N(CC2CCCCC2)C(=O)c2cc3ccccc3oc2=O)[C@@H]1O` had a composite z-score of 1.17.
On to `COC(=O)C1=CC(c2ccc(CO)cc2)=CC(C2CC2)N(Cc2sc3ccccc3c2Cl)C=C1C(=O)OC` (stereo unspecified), for which the composite z-score turned out to be 0.3.
`CSCC[C@@H]1NC(=O)CC=C[C@@H](C)COC(=O)[C@H](CCSC)NC(=O)CC=C[C@@H](C)COC1=O` registered a composite z-score of 0.296.
Molecule `COC(=O)[C@@]1(Cc2ccc(OC)cc2)[C@H]2c3cc(C(=O)N(C)C)n(CCc4ccc(OC)c(Br)c4)c3C[C@H]2CN1C(=O)c1ccccc1` had a composite z-score of -0.763.
The result for `COCC(=C=CC[C@H](O)c1ccc(OCCO)cc1)C[C@H](O)c1ccccn1` reads 0.0116.
Regarding `O=C(NCc1ccccc1)[C@@]1(Cc2ccccc2)COC(c2ccc(OCCCO)cc2)=N1`, the composite z-score is -0.238.
`CO[C@@H]1COC(=O)[C@H](C)NC(=O)CC=C[C@@H](C)[C@H](OC)COC(=O)[C@H](C)NC(=O)CC=C[C@H]1C`: the composite z-score amounted to 0.989.
`CCCC=C(CCC)[C@@H](NS(=O)(=O)c1ccc(C(F)(F)F)cc1)c1ccc(-c2ccccc2)cc1` registered a composite z-score of -0.0729.
Next, `CC(C)(C)OC(=O)CC[C@]1(C(=O)N2CCCCC2)N=C(c2ccc(OCCCO)cc2)O[C@H]1c1ccccc1`: 1.15; `CC(=O)NCCCC[C@@H]1NC(=O)[C@@H]2C[C@H](C(=O)NCCCCCNC(=O)CS)[C@H](c3ccc(O)cc3)N2C1=O`: 0.746.
The result for `C=CCC(OC(C)=O)[C@@H]1[C@@H](N(Cc2ccc(-c3cccc(C(F)(F)F)c3)o2)C(=O)Cc2ccc(F)cc2)c2cc(OCCCO)ccc2N1C(=O)c1ccc(-c2ccccc2)cc1` (stereo partly specified) reads -0.246; that for `CO[C@]12C=C(Br)[C@@H](C[C@@H]1c1ccccc1)[C@@]1(CO1)C2=O`, 0.6.
The result for `COCCOC(=O)N1C(=O)[C@@]2(c3cc(C#CCC(C(=O)OC)C(=O)OC)ccc31)[C@H](c1ccccc1OCCO)N1[C@H](c3ccccc3)[C@H](c3ccccc3)OC(=O)[C@H]1[C@@H]2C(=O)N1CCCCCCC1` reads 1.05; that for `CCOC(=O)C1=CC[C@@H](c2ccccc2)N(S(=O)(=O)c2ccc(C)cc2)[C@H]1C`, 0.952.
Molecule `O=C1c2ccccc2[C@](Cc2ccccc2I)(C(=O)NCC(F)(F)F)[C@H](c2ccc(CO)cc2)N1Cc1ccccc1C(F)(F)F` had a composite z-score of 0.381.
